Compound activity deposited in PubChem BioAssay by National Center for Advancing Translational Sciences (NCATS).
Shown are actives, neighbours in structure and some others; about 2.3% of the full set was active somewhere.
Pol kappa inh-1 – blocks human DNA polymerase kappa activity; 400,000 tested, 0.53% active; AID 588579; Q9UBT6; Potency, µM (titrated, usually from 107 µM), for the others: at the highest dose activity, negative = inhibition, usual class: inhibitors; purified Pol kappa, fluorescent DNA synthesis assay, 10 min; also: potency is read from the fitted curve at half-maximal effect; % is scaled to controls: 0 for no effect and ±100 for the full control effect
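Activity was followed as the change in fluorescence between reads at 0 and 10 min after starting the reaction with 50 nM substrate. Beforehand, 10 nM polymerase had been preincubated with compound for 15 min at room temperature.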
WRN inhibitor – WRN helicase (human) inhibition; Q14191; WRN helicase unwinding, fluorescent forked duplex, kinetic; Potency, µM (doses to about 114 µM), without a hit: top-dose activity change, negative = inhibition, hits mostly inhibitors; 360,000 tested, 0.46% active; AID 651768; also: potency is read from the fitted curve at half-maximal effect; % is scaled to controls: 0 for no effect and ±100 for the full control effect; nearly all actives have a fitted effect of over 55% in size
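Enzyme (20 nM final) and test compound sit together 15 min at room temperature before substrate addition. Substrate is a single-forked duplex oligonucleotide (100 nM) labelled with fluorophore and quencher, with 2 mM ATP; helicase unwinding raises red fluorescence, read kinetically.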
Pol beta inh – blocks human DNA polymerase beta activity; AID 485314; 340,000 tested, 1.3% active; P06746; Pol beta primer extension/strand displacement, fluorescence kinetic; Potency, µM (series often up to 114 µM), for inactives: at the top dose activity change, negative = inhibition, actives largely listed as inhibitors; also: potency is read from the fitted curve at half-maximal effect; % is scaled to controls: 0 for no effect and ±100 for the full control effect
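Reaction started by 50 nM substrate onto compound-treated Pol beta (10 nM, 15 min preincubation, room temperature); plates read at 0 min and 10 min. Normalized concentration-effect data fitted by four-parameter Hill equation.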
POLI inh – blocks human DNA polymerase iota activity; Pol iota fluorescent replication assay, 10 min; Potency, µM (top dose mostly 115 µM), without a hit: at the highest dose activity, negative = inhibition, usual class: inhibitors; 390,000 tested, 1% active; AID 588590; also: potency is read from the fitted curve at half-maximal effect
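Pol iota at 10 nM preincubated 15 min with compounds at room temperature; reaction started with fluorescent substrate, 50 nM final. Fluorescence read kinetically at 0 and 10 min; buffer-only wells as negative control.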
Pol eta inh-1 – DNA polymerase eta (human) inhibition; Potency, µM (top dose mostly 114 µM), for inactives: at the highest dose activity change, negative = inhibition, most hits filed as inhibitors; Q9Y253; recombinant Pol eta, fluorescent DNA replication assay; AID 588591; 390,000 tested, 1.2% active; also: potency is read from the fitted curve at half-maximal effect; % is scaled to controls: 0 for no effect and ±100 for the full control effect
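Fluorescent replication assay: 50 nM final substrate added after a 15 min room-temperature compound preincubation with 10 nM enzyme. Signal taken at 0 min and again at 10 min.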
TbPGK inh – blocks T. brucei phosphoglycerate kinase. TbPGK coupled GAPDH assay, Kinase-Glo luminescence. 500 tested, 79% active. Potency, µM (series often up to 57.5 µM), inactives show top-dose activity change, negative = inhibition, most hits filed as inhibitors. shares compounds with Pol kappa inh-1; also: potency is read from the fitted curve at half-maximal effect; % is scaled to controls: 0 for no effect and ±100 for the full control effect; nearly all actives have a fitted effect of over 65% in size
Target sequence (P07378 whole entry, looked up): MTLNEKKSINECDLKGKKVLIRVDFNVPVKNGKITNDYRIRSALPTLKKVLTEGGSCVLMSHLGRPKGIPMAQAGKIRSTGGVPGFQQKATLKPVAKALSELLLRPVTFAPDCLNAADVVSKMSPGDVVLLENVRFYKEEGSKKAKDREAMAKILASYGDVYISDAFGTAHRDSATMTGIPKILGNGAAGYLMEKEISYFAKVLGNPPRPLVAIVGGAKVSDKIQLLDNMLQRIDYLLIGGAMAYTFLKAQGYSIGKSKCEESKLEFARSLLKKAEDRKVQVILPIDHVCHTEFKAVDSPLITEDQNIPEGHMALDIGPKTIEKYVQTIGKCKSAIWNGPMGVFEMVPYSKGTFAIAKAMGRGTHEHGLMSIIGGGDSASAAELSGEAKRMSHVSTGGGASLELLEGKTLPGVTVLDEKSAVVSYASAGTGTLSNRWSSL
Pol iota confirm – Confirm cherry-picked inhibitors of human polymerase iota. shares compounds with Pol kappa inh-1. Pol iota primer extension, TAMRA/BHQ fluorescence. Potency, µM, hits mostly inhibitors. 1,500 tested, 77% active. AID 720496; also: potency is read from the fitted curve at half-maximal effect
GALK confirm – confirmation of human galactokinase (GALK) inhibitors. shares compounds with Pol eta inh-1. 150 tested, 70% active. Potency, µM (series often up to 115 µM), without a hit: top-dose activity, negative = inhibition, most hits filed as inhibitors. AID 2015. purified GALK, Kinase-Glo ATP depletion luminescence
GALK redox cs – generates H2O2 by redox cycling, flagging GALK artifacts | Phenol red-HRP H2O2 redox cycling, absorbance 600 nm | 150 tested, 40% active | AID 2035 | shares compounds with Pol eta inh-1 | Potency, µM (highest dose often 115 µM), inactives show at the top dose activity change, negative = H2O2 signal, most hits filed as inhibitors
HEK293 tox – counter-screen for GALK inhibitors: HEK293 cell cytotoxicity; shares compounds with Pol eta inh-1; HEK-293 viability, ATP luminescence (CellTiter-Glo), 24/48 h; Potency, µM (series often up to 46.1 µM), inactives show at the highest dose activity change, negative = cytotoxicity, most hits filed as inhibitors; 170 tested, 10% active; also: potency is read from the fitted curve at half-maximal effect; % is scaled to controls: 0 for no effect and ±100 for the full control effect
Pol kappa inh-2 – confirmation of human DNA polymerase kappa inhibitors; shares compounds with Pol eta inh-1; purified Pol-kappa, fluorescent strand-displacement substrate; Potency, µM, hits mostly inhibitors; 920 tested, 76% active; also: potency is read from the fitted curve at half-maximal effect
Pol eta inh-2 – confirmation of human DNA polymerase eta inhibitors; 2,600 tested, 64% active; Pol eta primer extension, TAMRA/BHQ fluorescence, 10 min; Potency, µM, hits mostly inhibitors; shares compounds with Pol eta inh-1; also: potency is read from the fitted curve at half-maximal effect
* hit, by the source's call; ? = inconclusive; nt = no result shown; [ ] = remark or other dose. Calls follow the shape of the dose curve; as a rule, active = well fitted curve in the direction sought with a large enough effect; inconclusive = small, poorly fitted or top-dose-only effect, or another doubt; inactive = no such curve, though single readings can be large; an effect the other way counts as inactive or inconclusive.

SMILES	Pol kappa inh-1	WRN inhibitor	Pol beta inh	POLI inh	Pol eta inh-1	Pol iota confirm	Pol eta inh-2	others
CCCSc1nnc(NC(=O)CSc2sc3c(O)cc(=O)[nH]c3c2C#N)s1	20µM*	10µM*	20µM*	8.9µM*	3.2µM*	67*	30*	Pol kappa inh-2=11*
C=C(C)C(=O)Nc1cccc(C2=NOC3(C2)C[C@@H](C(N)=O)N(C(=O)CCCCC)C3)c1 (some centres undefined)	7.9µM*	40µM*	2µM*	8.9µM*	1.4µM*	19*	3*	TbPGK inh=0.58µM*
O=C(Cc1cccs1)OCC(=O)c1ccco1	25µM*	?	14µM*	?	8.9µM*	75*	60*
O=C(c1cccc(-n2cccc2)c1)N1CCN(S(=O)(=O)c2c(F)cccc2F)CC1	?	?	?	22µM*	20µM*	67*	76*
CCc1ccc(NC(=O)CSc2nc3ccsc3c(=O)n2C(C)CC)cc1 (centres undefined)	-7%[60.1 µM]	nt	0%	20%	-19%	nt	nt
CC(C)Cn1c(N)c(C(=O)COC(=O)c2cc(-c3ccccc3)nc3ccccc23)c(=O)n(C)c1=O	5%	7%	22%	24%	-17%	nt	nt
O=C(COC(=O)c1ccccc1O)Nc1ncc(Cl)cc1Cl	35µM*	?	6%	40µM*	18µM*	?	27*
Cc1ccccc1C1=C/C(=C(\SS/C(C(=O)c2ccc(OCC(=O)O)c(Cl)c2Cl)=C2\C=C(c3ccccc3C)SS2)C(=O)c2ccc(OCC(=O)O)c(Cl)c2Cl)SS1	79µM*	22µM*	nt	?	14µM*	38*	24*	Pol kappa inh-2=17*
N=C1S/C(=C\c2ccc(-c3ccccc3C(=O)O)o2)C(=O)N1c1ccc2c(c1)OCO2	79µM*	?	25µM*	13µM*	20µM*	67*	43*	Pol kappa inh-2=19*
Cc1c(C(=O)N2CCCC2)sc(NC(=O)c2ccc(Cl)cc2)c1C#N	2%	-14%	59%	0%	5%	nt	nt	GALK confirm=?;GALK redox cs=-1%;HEK293 tox=-16%
CCOc1ccc(NC(=O)CN(C)C(=O)c2cc3c(s2)CCC3)cc1OCC	nt	?	nt	nt	3.5µM*	17*	34*	Pol kappa inh-2=19*
O=C(c1ccc2c(=O)n3c(nc2c1)CCCCC3)N1CCN(c2ccccc2)CC1	1%	-3%	12%	-15%	-10%	nt	nt
CC(=O)OCC1=C(C(=O)O)N2C(=O)C(NC(=O)C(C)Cn3nc(C)c(Cl)c3C)C2SC1 (centres undefined)	?	-6%[11.6 µM]	?	?	22µM*	nt	48*	TbPGK inh=16µM*
O=C(CSCc1ccccc1)N1CCN(S(=O)(=O)c2ccc(F)cc2)CC1	1%	-3%	-13%	21%	5%	nt	nt	GALK confirm=-7%;GALK redox cs=-1%;HEK293 tox=3%
COc1ccc(NC(=O)C2=C(C)Nc3nc(SCc4ccccc4C)nn3C2c2cc(OC)c(O)c(OC)c2)cc1 (centres undefined)	-28%	nt	8.9µM*	28µM*	?	?	nt	Pol kappa inh-2=?
O=[N+]([O-])c1ccc(C=NNC(=S)NN=Cc2ccc([N+](=O)[O-])cc2)cc1	25µM*	56µM*	nt	14µM*	?	19*	43*	Pol kappa inh-2=17*
CC/C(=C/c1ccccc1OC)c1cc(-c2ccccc2)cc2oc3ccccc3c12	-16%	nt	nt	12%	nt	nt	nt
O=c1cc(-c2ccc(O)c(O)c2)oc2ccc3ccccc3c12	-24%	-30%	nt	?	?	nt	nt
CC(CC(C)(C)C)CP(=O)(O)CC(C)CC(C)(C)C (centres undefined)	2%[60.1 µM]	nt	nt	nt	nt	nt	nt
COc1ccc(C(=O)OCC(=O)Nc2ncc([N+](=O)[O-])s2)cc1OC	22µM*	50µM*	nt	?	3.2µM*	19*	?	TbPGK inh=18µM*;Pol kappa inh-2=6.7*
CCOc1cc(/C=C(\C(=O)O)c2ccc(S(=O)(=O)N3CCCC3)s2)ccc1OC	0%	2%	nt	7%	-1%	nt	nt
CCC(C)[C@H]1CNCCN1CCc1cccc2ccccc12 (some centres undefined)	-29%	-5%	nt	?	8%	nt	nt	TbPGK inh=?
CS(=O)(=O)N1N=C(c2ccco2)CC1c1ccco1 (centres undefined)	79µM*	-21%[11.6 µM]	?	?	22µM*	53*	30*	Pol kappa inh-2=19*
O=C1CC(c2ccccc2)CC2=C1C1(CCCCC1)N=C(Nc1nc3ccccc3o1)N2 (centres undefined)	nt	nt	nt	nt	nt	nt	nt	HEK293 tox=-3%
CC1=Nc2ccccc2/C1=C(/C)c1c(C)[nH]c2ccccc12	-20%	nt	nt	-3%	nt	nt	nt
SMILES	Pol kappa inh-1	WRN inhibitor	Pol beta inh	POLI inh	Pol eta inh-1	Pol iota confirm	Pol eta inh-2	others
COc1ccc(S(=O)(=O)NC(C)C(=O)NCc2ccco2)cc1OC (centres undefined)	2%	-9%	5%	-2%	-9%	nt	nt
O=C(NN=C1CCCCCC1)c1cc2ccccc2cc1O	-7%	1%	1%	34%	-22%	nt	nt
O=c1[nH]c(=O)c2nc3c4ccccc4c4ccccc4c3nc2[nH]1	-25%	?	?	87%	28µM*	19*	nt	Pol kappa inh-2=9.5*
CCCC[N+](C)(C)CCC(=O)NC(C)(C)CS(=O)(=O)[O-]	-27%	-29%	20µM*	?	13µM*	nt	76*	TbPGK inh=?
Nc1nc(=S)c2ncn(C3OC(CO)C(O)C3O)c2[nH]1 (centres undefined)	?	28µM*	0.16µM*	?	4µM*	34*	27*	TbPGK inh=12µM*;Pol kappa inh-2=15*
O=S(=O)(c1cc(O)ccc1O)c1cccc2c(S(=O)(=O)c3cc(O)ccc3O)cccc12	18µM*	32µM*	nt	7.9µM*	4.5µM*	8.4*	15*	TbPGK inh=3.7µM*;Pol kappa inh-2=9.5*
Cc1ccc(C)c(SCC(=O)OCC(=O)c2ccco2)c1	?	?	22µM*	20µM*	35µM*	?	?
COCCN1C(=O)c2oc3ccccc3c(=O)c2C1c1ccc(OC)c(OC)c1 (centres undefined)	79µM*	?	-1%	?	22µM*	84*	?
